By AC50 is commonly meant the concentration at which the activity in the assay is half-maximal.

Records with an inconclusive call do not appear. The source made the active and inactive calls. How the source made its calls, unless noted: active means hit-call score of the fitted dose curve at least 0.9, where 1 is the maximum; inconclusive means response in the unintended direction; inactive means score below 0.9.

In PubChem BioAssay (EPA / NIEHS) one finds outcome and AC50 data, which are given here for nine compounds.

Read-out in test [1]: Cytochrome P450 2C19 (Homo sapiens) (UniProt P33261)
The test can be described thus: CLD_CYP2C19_6hr: CellzDirect (CLD) Gene Expression Assay for xenobiotic metabolism (CYP2C19) at 6 hours (AID 2283678). In a few lines: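 CYP2C19 transcript induction was quantified by quantitative nuclease protection assay with chemiluminescent read-out, 6 h after dosing. Cells were primary human hepatocytes from two donor preparations, given fresh dosing solutions daily in 0.2% DMSO vehicle. Activity was relative to DMSO.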

Test [2] can be described thus: CCTE_Padilla_ZF_144hpf_TERATOSCORE: (Legacy) CCTE's 144 Hour Post-fertilization zebrafish Assay Teratoscore, Padilla Lab (AID 2283679; active means hit-call score of the fitted dose curve at least 0.9, where 1 is the maximum; inactive means score below 0.9;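 on AC50: zebrafish embryos with chorions exposed by immersion from 6-8 hpf to 5 dpf with daily renewal; teratogenicity score from eye scoring of death hatching and malformations at 144 hpf; higher score means more developmental defects relative to DMSO baseline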). In a few lines: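 Larvae scored by eye at 144 hpf for death, hatching and malformations after a day in clean Hanks'. Before that, daily-renewed exposure at 80 uM (0.4% DMSO, 26C) from roughly 6-8 hpf through 5 dpf, 4 embryos per chemical.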

Read-out in test [3]: Broad substrate specificity ATP-binding cassette transporter ABCG2 (Homo sapiens) (UniProt Q9UNQ0)
The test can be described thus: CLD_ABCG2_24hr: CellzDirect (CLD) Gene Expression Assay for ABC Transporter (ABCG2) at 24 hours (AID 2283685). In a few lines: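 ABCG2 mRNA induction, read as gain of chemiluminescent signal over 0.2% DMSO, was measured by quantitative nuclease protection at 24 h. Cultured human liver hepatocytes were given fresh dosing solutions of test chemicals at several concentrations each day.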

Read-out in test [4]: Cytochrome P450 2C9 (Homo sapiens) (UniProt P11712)
The test can be described thus: CLD_CYP2C9_24hr: CellzDirect (CLD) Gene Expression Assay for xenobiotic metabolism (CYP2C9) at 24 hours (AID 2283688). In short, it runs like this:
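Induction of CYP2C9 mRNA was quantified by quantitative nuclease protection assay (chemiluminescence), gain of signal versus 0.2% DMSO vehicle, 24 h after dosing. Human primary hepatocytes (two donors) received fresh chemical daily at multiple concentrations; morphology-based cytotoxicity flagged yes/no.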

Read-out in test [5]: Cytochrome P450 3A4 (Homo sapiens) (UniProt P08684)
The test can be described thus: CLD_CYP3A4_24hr: CellzDirect (CLD) Gene Expression Assay for xenobiotic metabolism (CYP3A4) at 24 hours (AID 2283689). In short, it runs like this:
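CYP3A4 mRNA induction read by quantitative nuclease protection (chemiluminescence) 24 hr after dosing. Cultured human hepatocytes (two donor preparations) treated daily, vehicle 0.2% DMSO; phase-contrast morphology annotates cytotoxicity.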

Read-out in test [6]: glucuronosyltransferase (UGT1A1), UGT1A1 (gene 54658)
The test can be described thus: CLD_UGT1A1_24hr: CellzDirect (CLD) Gene Expression Assay for glucuronosyltransferase (UGT1A1) at 24 hours (AID 2283696). In short, it runs like this: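 UGT1A1 transcript induction was measured by quantitative nuclease protection assay (chemiluminescence) in human hepatocyte cultures 24 h after daily fresh dosing, with 0.2% DMSO as vehicle and baseline.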

Read-out in test [7]: Cytochrome P450 2C19 (Homo sapiens) (UniProt P33261)
The test can be described thus: CLD_CYP2C19_48hr: CellzDirect (CLD) Gene Expression Assay for xenobiotic metabolism (CYP2C19) at 48 hours (AID 2283700).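 Further: fitted upward so actives raise CYP2C19 mRNA above the 0.2% DMSO vehicle.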 In short, it runs like this:
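CYP2C19 mRNA induction read by chemiluminescent quantitative nuclease protection assay after 48 h, with fresh compound added daily for two days to cultured human liver hepatocytes. Activity fitted upward against 0.2% DMSO vehicle.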

Read-out in test [8]: xenobiotic metabolism (CYP2C9), CYP2C9 (gene 1559)
The test can be described thus: CLD_CYP2C9_48hr: CellzDirect (CLD) Gene Expression Assay for xenobiotic metabolism (CYP1A2) at 48 hours (AID 2283701; active means hit-call score of the fitted dose curve at least 0.9, where 1 is the maximum; inactive means score below 0.9). In a few lines:
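mRNA level measured by quantitative nuclease protection (S1 digestion, chemiluminescent detection) in lysates of human primary hepatocytes exposed 48 h with daily re-dosing. Induction fitted positively versus 0.2% DMSO; morphology-based cytotoxicity flagged yes/no.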

Read-out in test [9]: HMG-CoA synthase (HMGCS2), HMGCS2 (gene 3158)
Put plainly: CLD_HMGCS2_6hr: CellzDirect (CLD) Gene Expression Assay for HMG-CoA synthase (HMGCS2) at 6 hours (AID 2283682).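 Further: actives raise HMGCS2 transcript above the 0.2% DMSO vehicle baseline.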 In a few lines:
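HMGCS2 transcript induction read by quantitative nuclease protection with chemiluminescence, 6 h after dosing of primary human hepatocytes. Baseline was 0.2% DMSO vehicle; phase-contrast morphology gave a yes/no cytotoxicity annotation.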

Read-out in test [10]: xenobiotic metabolism (CYP1A2), CYP1A2 (gene 1544)
Put plainly: CLD_CYP1A2_24hr: CellzDirect (CLD) Gene Expression Assay for xenobiotic metabolism (CYP1A2) at 24 hours (AID 2283683). In a few lines:
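CYP1A2 mRNA induction measured by quantitative nuclease protection (chemiluminescent) in human primary hepatocytes 24 h after multi-concentration chemical dosing with daily fresh solutions. DMSO (0.2%) baseline; positive-direction fitting; morphology-based cytotoxicity noted.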

Read-out in test [11]: Cytochrome P450 2B6 (Homo sapiens) (UniProt P20813)
Put plainly: CLD_CYP2B6_24hr: CellzDirect (CLD) Gene Expression Assay for xenobiotic metabolism (CYP2B6) at 24 hours (AID 2283686). In short, it runs like this:
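qNPA chemiluminescent measurement of mRNA at 24 hours in human primary hepatocyte cultures from two donor preparations, with daily fresh dosing and 0.2% DMSO vehicle as baseline. Morphology-based cytotoxicity flagged yes/no.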

Read-out in test [12]: Cytochrome P450 3A4 (Homo sapiens) (UniProt P08684)
Put plainly: CLD_CYP3A4_48hr: CellzDirect (CLD) Gene Expression Assay for xenobiotic metabolism (CYP3A4) at 48 hours (AID 2283698). In short, it runs like this:
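CYP3A4 induction read by qNPA chemiluminescence after 48 h, with fresh dosing solutions on consecutive days, in cultured human hepatocytes (two donors). Vehicle 0.2% DMSO as baseline; microscopy-based cytotoxicity annotated yes/no alongside data.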

Read-out in test [13]: Cytochrome P450 3A4 (Homo sapiens) (UniProt P08684)
The test can be described thus: CLD_CYP3A4_6hr: CellzDirect (CLD) Gene Expression Assay for xenobiotic metabolism (CYP3A4) at 6 hours (AID 2283680). In short, it runs like this: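 CYP3A4 mRNA induction, 6 h after dosing of cultured primary human hepatocytes from two donors, read by quantitative nuclease protection (qNPA, chemiluminescence). Vehicle 0.2% DMSO as baseline; morphology-based cytotoxicity annotated yes/no.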

Read-out in test [14]: Cytochrome P450 2C19 (Homo sapiens) (UniProt P33261)
The test can be described thus: CLD_CYP2C19_24hr: CellzDirect (CLD) Gene Expression Assay for xenobiotic metabolism (CYP2C19) at 24 hours (AID 2283687).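 Further: activity means mRNA induction above DMSO vehicle baseline.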 In a few lines: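 CYP2C19 mRNA was quantified by qNPA chemiluminescence after 24 h of daily dosing of cultured human primary hepatocytes from two donors; vehicle was 0.2% DMSO, and increases over DMSO baseline were fitted.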

Read-out in test [15]: ABC Transporter (ABCB1), ABCB1 (gene 5243)
The test can be described thus: CLD_ABCB1_48hr: CellzDirect (CLD) Gene Expression Assay for ABC Transporter (ABCB1) at 48 hours (AID 2283695). In short, it runs like this: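 ABCB1 mRNA was measured by quantitative nuclease protection assay (chemiluminescence) 48 h after dosing. Human hepatocyte cultures from two separate donors received fresh dosing solutions daily for two days, with 0.2% DMSO as vehicle. Positive-direction fit against DMSO.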

Read-out in test [16]: sulfotransferase (SULT2A), SULT2A1 (gene 6822)
The test can be described thus: CLD_SULT2A_24hr: CellzDirect (CLD) Gene Expression Assay for sulfotransferase (SULT2A) at 24 hours (AID 2283694). In a few lines:
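mRNA is measured by qNPA: probe hybridisation, S1 nuclease digestion, chemiluminescence, in lysates from human primary hepatocytes harvested 24 h after daily dosing. Vehicle was 0.2% DMSO. Phase-contrast microscopy flagged cytotoxicity (yes/no).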

Read-out in test [17]: ABC Transporter (ABCB1), ABCB1 (gene 5243)
The test can be described thus: CLD_ABCB1_24hr: CellzDirect (CLD) Gene Expression Assay for ABC Transporter (ABCB1) at 24 hours (AID 2283684). In a few lines:
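ABCB1 mRNA induction versus 0.2% DMSO vehicle was read by qNPA chemiluminescence at 24 h. Cultured human hepatocytes from two donor preparations received daily fresh dosing, and phase-contrast cytotoxicity calls were annotated alongside the data.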

Read-out in test [18]: Cytochrome P450 2B6 (Homo sapiens) (UniProt P20813)
Put plainly: CLD_CYP2B6_48hr: CellzDirect (CLD) Gene Expression Assay for xenobiotic metabolism (CYP2B6) at 48 hours (AID 2283699).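 Further: actives raise transcript level above DMSO so potency reflects induction.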 In short, it runs like this:
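CYP2B6 transcript induction, read by quantitative nuclease protection (S1 digestion, chemiluminescent detection) 48 h after dosing, is fitted upward against 0.2% DMSO. Cultured human liver primary cells, two donor preparations, received fresh chemical daily over multiple concentrations.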

Sequence of Cytochrome P450 3A4 (Homo sapiens) (P08684 whole entry, looked up): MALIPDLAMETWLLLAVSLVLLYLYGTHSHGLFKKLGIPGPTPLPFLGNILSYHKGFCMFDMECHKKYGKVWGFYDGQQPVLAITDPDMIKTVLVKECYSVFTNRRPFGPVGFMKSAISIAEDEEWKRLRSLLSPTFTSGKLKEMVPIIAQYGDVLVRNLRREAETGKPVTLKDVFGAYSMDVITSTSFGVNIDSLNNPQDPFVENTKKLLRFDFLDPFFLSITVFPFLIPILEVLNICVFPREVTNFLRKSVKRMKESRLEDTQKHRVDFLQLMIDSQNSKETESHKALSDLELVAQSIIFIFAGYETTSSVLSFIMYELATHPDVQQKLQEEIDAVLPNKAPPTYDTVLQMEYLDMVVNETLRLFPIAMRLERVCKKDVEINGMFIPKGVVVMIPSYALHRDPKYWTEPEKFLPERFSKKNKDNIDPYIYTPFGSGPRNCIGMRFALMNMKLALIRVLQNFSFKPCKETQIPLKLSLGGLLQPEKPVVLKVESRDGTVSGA
Sequence of Broad substrate specificity ATP-binding cassette transporter ABCG2 (Homo sapiens) (Q9UNQ0 whole entry, looked up): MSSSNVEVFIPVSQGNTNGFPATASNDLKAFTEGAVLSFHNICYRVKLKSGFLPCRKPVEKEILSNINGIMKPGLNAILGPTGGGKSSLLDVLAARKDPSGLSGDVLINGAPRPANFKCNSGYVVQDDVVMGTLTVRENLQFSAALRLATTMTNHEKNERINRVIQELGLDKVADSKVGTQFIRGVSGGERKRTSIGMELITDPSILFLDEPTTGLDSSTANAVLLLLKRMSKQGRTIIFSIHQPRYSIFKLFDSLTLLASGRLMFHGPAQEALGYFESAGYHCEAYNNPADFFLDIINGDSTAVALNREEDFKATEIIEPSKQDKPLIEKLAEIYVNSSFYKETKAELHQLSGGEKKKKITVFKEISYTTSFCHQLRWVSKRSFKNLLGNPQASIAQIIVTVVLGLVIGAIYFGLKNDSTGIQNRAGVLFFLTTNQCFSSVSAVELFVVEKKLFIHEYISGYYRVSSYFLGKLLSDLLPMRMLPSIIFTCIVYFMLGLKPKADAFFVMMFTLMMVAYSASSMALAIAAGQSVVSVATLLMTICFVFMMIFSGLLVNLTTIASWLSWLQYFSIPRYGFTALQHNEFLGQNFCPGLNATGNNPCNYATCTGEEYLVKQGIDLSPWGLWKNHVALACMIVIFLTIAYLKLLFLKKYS
Sequence of Cytochrome P450 2C19 (Homo sapiens) (P33261 whole entry, looked up): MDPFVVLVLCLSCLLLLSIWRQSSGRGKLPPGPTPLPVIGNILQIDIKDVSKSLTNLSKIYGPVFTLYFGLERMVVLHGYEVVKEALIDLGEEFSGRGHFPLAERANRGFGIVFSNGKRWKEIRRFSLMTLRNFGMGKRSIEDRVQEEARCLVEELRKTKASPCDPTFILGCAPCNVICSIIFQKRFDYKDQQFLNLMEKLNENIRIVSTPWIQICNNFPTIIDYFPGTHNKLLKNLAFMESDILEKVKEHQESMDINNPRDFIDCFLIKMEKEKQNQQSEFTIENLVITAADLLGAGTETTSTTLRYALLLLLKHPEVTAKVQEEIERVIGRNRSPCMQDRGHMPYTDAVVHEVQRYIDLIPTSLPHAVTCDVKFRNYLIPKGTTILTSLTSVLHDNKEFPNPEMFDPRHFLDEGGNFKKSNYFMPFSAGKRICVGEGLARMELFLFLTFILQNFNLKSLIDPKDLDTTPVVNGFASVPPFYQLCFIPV

For the compound `C[N+]1(C)CCCCC1`, the outcome in [1], in test [2], in test [3], in test [4], in [6] and in test [7] was inactive. For the same compound, the results for the concentration at half-maximal activity (AC50) in test [5] and in [8] were 1.89 µM (active) and 0.0004 µM (active), respectively.

With `O=[N+]([O-])c1cc(C(F)(F)F)c(Cl)c([N+](=O)[O-])c1Nc1ncc(C(F)(F)F)cc1Cl`, the result in [1], in test [9], in test [11], in test [5] and in test [12] was inactive. Also, the AC50 in test [2] is 0.994 µM (active); in test [10] it was 0.508 µM (active).

With `COc1cccc(C(=O)NN(C(=O)c2cc(C)cc(C)c2)C(C)(C)C)c1C`, the compound was called inactive in [1], in [2], in [9], in test [3] and in test [7]. Further, the AC50 in test [13] was 0.886 µM (active); in [11], 2.35 µM (active); in test [5], 3.74 µM (active); in test [6], 4.26 µM (active); in test [12], 1.42 µM (active).

Consider `CCNc1nc(Cl)nc(NC(C)(C)C#N)n1`, for which the compound was classed as inactive in test [1], in test [2], in test [9], in test [10], in [14] and in test [15]. Further, in test [6], the compound was called inactive. For the same compound, the AC50 was 3.69 µM (active) in test [11], 4.74 µM (active) in test [5], 20 µM (active) in test [12] and 0.0364 µM (active) in [8].

Consider `CC(Oc1cccc(Cl)c1)C(=O)O` (stereo not given), for which the result in test [1], in test [2], in test [9], in test [10], in [16] and in test [6] was inactive. Further, in test [7], the result was inactive.

Take `CC(C)N(C(=O)SCC(Cl)=C(Cl)Cl)C(C)C`: the outcome in test [1], in test [13] and in [3] was inactive. For the same compound, the AC50 in [2] was 32.7 µM (active); in [11] it was 20 µM (active); in [5], 20 µM (active); in test [12], 3.07 µM (active).

For the compound `CON=C(C(=O)OC)c1ccccc1CON=C(C)c1cccc(C(F)(F)F)c1`, the result in [1], in [17], in test [3], in [4], in test [15] and in test [6] was inactive. Further, the AC50 in [2] is 0.208 µM (active); in [11], 20 µM (active); in test [5], 15.6 µM (active); in [12], 13.1 µM (active).

Regarding `O=C(O)c1cc(Oc2ccc(C(F)(F)F)cc2Cl)ccc1[N+](=O)[O-]`, the outcome in test [1], in [2], in [11], in test [5], in [6] and in test [7] was inactive. Moreover, the AC50 in test [9] is 0.00569 µM (active).

For the compound `CNc1cnn(-c2cccc(C(F)(F)F)c2)c(=O)c1Cl`, the outcome in [1], in test [2], in test [15] and in [6] was inactive. In addition, the AC50 was 6.64 µM (active) in [11], 5.8 µM (active) in test [5], 13.6 µM (active) in [12] and 3.19 µM (active) in [18].
